HT1080 IDH1KD tx: kills HT-1080 cells with IDH1 knockdown | HT-1080 IDH1 knockdown viability, ATP luminescence, 48 h | Potency, µM (top dose mostly 46.1 µM), for the others: top-dose activity, negative = toxicity, usual class: cytotoxic | actives 2% (n = 360,000) | AID 686971;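 note: potency is the fitted concentration of half-maximal effect; 0% = DMSO wells and -100% = cell-free medium wells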
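Cytotoxicity counter-line: IDH1KD HT-1080, 48 h, CellTiter-Glo. Curves classed by r2, magnitude and activity.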
TDP1 cell CPT: DT40-hTDP1 cell growth loss with CPT; AID 686979; Potency, µM (highest dose often 46.2 µM), for the others: at the highest dose activity change, negative = growth inhibition, actives largely listed as inhibitors; actives 12% (n = 420,000); chicken DT40 Tdp1-/-;hTDP1 cells + 20 nM CPT, ATP luminescence, 48 h; note: potency is the fitted concentration of half-maximal effect; nearly all actives have a fitted effect of over 55% in size
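Cell growth measured by CellTiter-Glo luminescence after a minimum 48 h, 37 C compound exposure with 20 nM CPT in Tdp1-knockout DT40 cells stably expressing hTDP1, seeded 400/well; qHTS titration format.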
IL-1B inflam inh: inflammasome signaling inhibition, IL-1 beta readout; THP-1 LPS/ATP IL-1B secretion, AlphaLISA, 16 h; active compounds read low; activity change, % at 57.5 µM; actives 4.7% (n = 360,000); in the data active = activity change below about -50%; inconclusive = mostly about -30% to -49%
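Secreted IL-1B measured by AlphaLISA bead assay after 16 h compound exposure of THP-1 cells; compounds (final up to 57.5 uM) added 1 h before LPS (250 ng/mL) and ATP (1.25 mM) stimulation; lower signal means less secretion.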
TDP1 cell noCPT: qHTS for Inhibitors of human tyrosyl-DNA phosphodiesterase 1 (TDP1): qHTS in cells in absence of CPT; DT40 Tdp1-/- hTDP1 cells, no CPT, ATP luminescence, 48 h; Potency, µM (doses to about 46.2 µM), inactives show at the highest dose activity change, negative = growth inhibition, most hits filed as inhibitors; actives 15% (n = 420,000); AID 686978, 2013; note: potency is the fitted concentration of half-maximal effect; nearly all actives have a fitted effect of over 55% in size
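DT40 Tdp1-/-;hTDP1 cells, no CPT (DMSO vehicle only), 400 cells/well; compounds pin-transferred; ≥48 hr, 37 °C; CellTiter-Glo 30 min RT dark, luminescence read.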
HT1080NT lethal: kills 2HG-producing HT-1080-NT fibrosarcoma cells | HT-1080-NT fibrosarcoma viability, CellTiter-Glo ATP luminescence, 48 h | Potency, µM (doses to about 46.1 µM), for the others: top-dose activity, negative = less viability, usual class: cytotoxic | actives 1.6% (n = 360,000) | AID 686970;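 note: NT is the 2HG producing partner of a matched IDH1 knockdown line; potency is the fitted concentration of half-maximal effect; 0% = DMSO-treated cells and -100% = media-only wells without cells; nearly all actives have a fitted effect of over 55% in size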
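Viability of the 2HG-overproducing fibrosarcoma line after 48 hours of compound exposure at 37 degrees C was determined by luminescence with CellTiter-Glo, and concentration-effect curves were then fitted and categorized.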
ELG1 DNA repair: ELG1-dependent DNA repair inhibition. HEK293T ELG1-luciferase reporter, luminescence, 16 h; DNA damage induced by 5-fluorouridine. Potency, µM (doses to about 46.1 µM), inactives show top-dose activity change, negative = inhibition, hits mostly inhibitors. actives 2.3% (n = 330,000). AID 504467; note: potency is the fitted concentration of half-maximal effect; nearly all actives have a fitted effect of over 55% in size
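Cells (2,000 per well) received 5-fluorouridine plus test compound or DMSO and were incubated 16 hr at 37 °C, 5% CO2. Luciferase activity was read by luminescence 30 min after ONE-Glo addition; signal suppression marked inhibition of damage-induced ELG1 function.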
An asterisk follows results filed as active; ? = inconclusive; . = no result given. This is a sample that favours compounds with a hit; in the whole collection about 19% have one here. Unless noted, calls come from the whole dose curve; as a rule, active = well fitted curve in the direction sought with a large enough effect; inconclusive = small, poorly fitted or top-dose-only effect, or another doubt; inactive = no such curve, though single readings can be large; an effect the other way counts as inactive or inconclusive. Unless noted, % is set by controls: 0 for no effect and ±100 for the full control effect.

SMILES	HT1080 IDH1KD tx	TDP1 cell CPT	IL-1B inflam inh	TDP1 cell noCPT	HT1080NT lethal	ELG1 DNA repair
COc1cc(C(=O)NCc2nnc(SCC(=O)N3CCCc4ccccc43)o2)cc(OC)c1OC	14%	-6%	3	-19%	4%	4%
COc1ccc(C(CNC(=O)c2ccc(OCc3csc(C)n3)cc2)N2CCCC2)cc1 (stereo not drawn)	-5%	?	0	?	-6%	.
CN(C)c1ccc(C(=O)Nc2sc(Nc3ccccc3)nc2C(N)=O)cc1	.	?	.	7.3µM*	.	.
O=C(NCc1ccccc1Cl)c1ccc(-c2ccccc2)cc1	-28%	-26%	10	?	-21%	?
CC1CCN(c2ccc3c(c2)S(=O)(=O)c2cccc(C(=O)NCc4cccc(F)c4)c2C3=O)CC1	-1%	?	8	18µM*	-3%	?
COc1ccc(Nc2c(-c3ccc(C)o3)nc3cc(C)ccn23)cc1	.	15µM*	.	12µM*	.	.
